# According to publication PMC11062922 (Nature Chemical Biology, 2023):
# Like-named read-outs stand apart in the source and are kept apart here.
# Key:
# Parameters in all cases: species or system human, MV4-11 + K-562 + COLO205 + SK-N-BE2 + OVCAR-8
# CAMK4 = settings: read-out: apparent Kd, n = 1
# CSNK1A1 = settings: read-out: apparent Kd; compound concentrations: 100 nM and 1000 nM (sheet 'Samples'), CATDS: 0.27381506430700697; n = 1
# RIOK2 = settings: read-out: apparent Kd; compound concentrations: 100 nM and 1000 nM (sheet 'Samples'), CATDS: 0.35131899059620803; n = 1
# CDC42BPA = settings: read-out: apparent Kd; compound concentrations: 100 nM and 1000 nM (sheet 'Samples'), CATDS: 6.9468579457902302E-2; n = 1
# CDC42BPB = settings: read-out: apparent Kd, n = 1
# CDC42BPG = settings: read-out: apparent Kd, n = 1
# PKN1 = settings: read-out: apparent Kd, n = 1
# PRKACA = settings: read-out: apparent Kd, n = 1
# PRKACB = settings: read-out: apparent Kd, n = 1
# PRKG1 = settings: read-out: apparent Kd, n = 1
# PRKX = settings: read-out: apparent Kd; compound concentrations: 100 nM and 1000 nM (sheet 'Samples'), CATDS: 6.23454867877557E-2; n = 1
# ROCK1 = settings: read-out: apparent Kd, n = 1
# ROCK2 = settings: read-out: apparent Kd, n = 1
# PRKX;PRKY = settings: read-out: apparent Kd; compound concentrations:100 nM and 1000 nM (sheet 'Samples'); n = 1
# RPS6KB1 = settings: read-out: apparent Kd; compound concentrations:100 nM and 1000 nM (sheet 'Samples'); n = 1
# CDK10 = settings: read-out: apparent Kd; compound concentrations:100 nM and 1000 nM (sheet 'Samples'); n = 1
# CDK6 = settings: read-out: apparent Kd; compound concentrations:100 nM and 1000 nM (sheet 'Samples'); n = 1
# HSP90B1 = settings: read-out: apparent Kd; compound concentrations:100 nM and 1000 nM (sheet 'Samples'); n = 1
# MAPK9 = settings: read-out: apparent Kd; compound concentrations:100 nM and 1000 nM (sheet 'Samples'); n = 1
# EGFR = settings: read-out: apparent Kd; compound concentrations: 100 nM and 1000 nM (sheet 'Samples'), CATDS: 0.39562285113590601; n = 1
# FLT3 = settings: read-out: apparent Kd; compound concentrations:100 nM and 1000 nM (sheet 'Samples'); n = 1
# [1] = compound concentrations:100 nM and 1000 nM (sheet 'Samples')
# [2] = compound concentrations: 100 nM and 1000 nM (sheet 'Samples'), CATDS: 1
smiles,measurement,setting,value
COc1ccc(C2=C(N3CCc4ccccc43)C(=O)NC2=O)cc1 [SB-361058],potency estimated from few doses,"CAMK4; compound concentrations: 100 nM and 1000 nM (sheet 'Samples'), CATDS: 0.39976270483603599",1170 nM
same,potency estimated from few doses,CSNK1A1,2590 nM
same,potency estimated from few doses,RIOK2,1480 nM
NCCCC(NC(=O)c1cc(Br)c(-c2ccnc3[nH]ccc23)s1)c1ccccc1.NCCCC(NC(=O)c1cc(Br)c(-c2ccnc3[nH]ccc23)s1)c1ccccc1.O=C(O)C(F)(F)F.O=C(O)C(F)(F)F (centres unmarked) [GSK1287544A],potency estimated from few doses,CDC42BPA,735 nM
same,potency estimated from few doses,"CDC42BPB; compound concentrations: 100 nM and 1000 nM (sheet 'Samples'), CATDS: 0.12045997656794601",111 nM
same,potency estimated from few doses,"CDC42BPG; compound concentrations: 100 nM and 1000 nM (sheet 'Samples'), CATDS: 0.15429937992002599",65 nM
same,potency estimated from few doses,"PKN1; compound concentrations: 100 nM and 1000 nM (sheet 'Samples'), CATDS: 6.0218156247889197E-2",1750 nM
same,potency estimated from few doses,"PRKACA; compound concentrations: 100 nM and 1000 nM (sheet 'Samples'), CATDS: 0.135293982303474",85.3 nM
same,potency estimated from few doses,"PRKACB; compound concentrations: 100 nM and 1000 nM (sheet 'Samples'), CATDS: 0.11075307193468301",137 nM
same,potency estimated from few doses,"PRKG1; compound concentrations: 100 nM and 1000 nM (sheet 'Samples'), CATDS: 7.6658344406139403E-2",465 nM
same,potency estimated from few doses,PRKX,1370 nM
same,potency estimated from few doses,"ROCK1; compound concentrations: 100 nM and 1000 nM (sheet 'Samples'), CATDS: 0.22662167781686399",33.3 nM
same,potency estimated from few doses,"ROCK2; compound concentrations: 100 nM and 1000 nM (sheet 'Samples'), CATDS: 0.23262842536730999",31.9 nM
Cl.Cl.NC[C@H](Cc1ccc(C(F)(F)F)cc1)NC(=O)c1cc(Br)c(-c2ccnc3[nH]ccc23)s1.NC[C@H](Cc1ccc(C(F)(F)F)cc1)NC(=O)c1cc(Br)c(-c2ccnc3[nH]ccc23)s1 [GSK1487252A],potency estimated from few doses,CDC42BPB; [1],2460 nM
same,potency estimated from few doses,PKN1; [1],2080 nM
same,potency estimated from few doses,PRKACA; [1],20.5 nM
same,potency estimated from few doses,PRKACB; [1],60.6 nM
same,potency estimated from few doses,PRKG1; [1],30.2 nM
same,potency estimated from few doses,PRKX;PRKY,593 nM
same,potency estimated from few doses,ROCK1; [1],217 nM
same,potency estimated from few doses,ROCK2; [1],180 nM
same,potency estimated from few doses,RPS6KB1,461 nM
FC(F)(F)c1cc(Nc2nccc(-c3c(-c4ccc(Cl)cc4)nn4ncccc34)n2)ccc1Cl [GW829351X],potency estimated from few doses,CAMK4; [1],2170 nM
same,potency estimated from few doses,CDK10,1110 nM
same,potency estimated from few doses,CDK6,1600 nM
same,potency estimated from few doses,HSP90B1,114 nM
same,potency estimated from few doses,MAPK9,1950 nM
COc1ccc(-c2nn3ncccc3c2-c2ccnc(Nc3cccc(C(F)(F)F)c3)n2)cc1 [GW827105X],potency estimated from few doses,CDC42BPG; [2],1920 nM
Cc1ccc(NC(=O)c2ccc(Cl)c(Cl)c2)cc1-c1ccc(C(=O)Nc2ccncc2)cc1 [GSK1398460A],potency estimated from few doses,CDC42BPG; [2],1100 nM
CS(=O)(=O)CCNCc1ccc(-c2ccc3ncnc(Nc4ccc(OCc5cccc(C(F)(F)F)c5)cc4)c3c2)o1.Cl [GW567808A],potency estimated from few doses,CDC42BPG; [1],1820 nM
same,potency estimated from few doses,EGFR,995 nM
same,potency estimated from few doses,FLT3,1430 nM
